RN4220 kill = growth inhibition of S. aureus RN4220, primary screen, OD600; 16 h; AID 1259311, 2017; inhibition, % (no concentration beside the values); 330,000 compounds, 0.33% hits; in the data active means inhibition above about 85%;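 further: plate controls were untreated cells for no effect and reference antibiotic for full effect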
PrP 5UTR inh = inhibition of PrP 5' UTR reporter expression; 340,000 compounds, 0.35% hits; cell-based PrP 5' UTR mRNA reporter, plate reader; inhibition, % (concentration not given with the values); in the data active means inhibition above about 52%; further: 0 = median of the neutral control wells
Y pestis TopoI = Yersinia pestis topoisomerase I inhibitors, primary screen, biochemical, cleavage product accumulation, plate reader, single point | 360,000 compounds, 0.064% hits | activity, % at 10 µM | DNA topoisomerase I (Yersinia pestis CO92) | AID 504884, 2011 | Y. pestis Topo-I cleavage product accumulation; in the data active means activity above about 50%, passing the limit was not always enough; inconclusive means no clear call, values can overlap the other calls
BJeLR lethal = MLPCN primary cell-based screen for lethality selective to Ras in HRASV12 cells; BJeLR (HRASV12) viability, CellTiter-Glo ATP luminescence, 48 h; inhibition, % (no concentration beside the values); 300,000 compounds, 0.17% hits; AID 1554, 2009; in the data active means inhibition above about 50%; inconclusive means no clear call, values can overlap the other calls
PfHsp40 yeast = rescue of yeast from PfHsp40 toxicity, primary screen, S. cerevisiae, ATP luminescence; S. cerevisiae expressing PfHsp40, growth rescue; growth rescue, % at 12.5 µM; 340,000 compounds, 0.68% hits; in the data active means growth rescue above about 28%, passing the limit was not always enough; inconclusive means no clear call, values can overlap the other calls;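 further: yeast W303a lacking pdr1 and pdr3 grown in galactose medium; growth measured after three days at 30 °C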
ugtP null kill = growth inhibition of ugtP-null S. aureus, primary screen, RN4220 ugtP deletion, OD600. 330,000 compounds, 0.54% hits. AID 1259309, 2017. 16 h. growth inhibition, % (concentration not given with the values); in the data active means growth inhibition above about 68%;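 further: plate controls were untreated wells for no effect and antibiotic for full effect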
Numbers without * were called inactive; u = inconclusive; x = no result shown. Compounds with a hit are over-represented: about 1.4% of the library has one in this group of screens.

SMILES	RN4220 kill	PrP 5UTR inh	Y pestis TopoI	BJeLR lethal	PfHsp40 yeast	ugtP null kill
C/C(CC(=O)Nc1cccc2c1CCCC2)=N\NC(=O)COc1ccccc1	x	-35	4	2	1	x
O=C1NC(=O)C(=Cc2ccccc2OCCOc2ccc([N+](=O)[O-])cc2)C(=O)N1	28	-20	-3	x	45*	-4
O=S(=O)(c1cccc(C(F)(F)F)c1)N1CCC(O)(c2cccnc2)CC1	6	-5	6	5	-1	8
CC(=O)c1ccc(Oc2cc(-c3ccccc3)nc(-c3ccccc3)n2)cc1	-4	-11	2	-2	0	9
COc1cc(-c2ccc3c(=O)c4ccccc4n(C)c3c2)cc(OC)c1OC	x	-3	13	-7	28*	x
CCN1/C(=C/c2ccc3ccccc3[n+]2CCCS(=O)(=O)[O-])C=Cc2cc(C)ccc21	2	5	17	6	-1	5
COc1ccc(-c2sc3ccccc3c2/C=C/c2ccncc2)cc1	x	-4	19	x	75*	x
COc1ccccc1Nc1cc(C(=O)NCCCN2CCOCC2)c2ccccc2n1	5	-27	-5	-2	68*	-5
O=C(COC(=O)c1ccc([N+](=O)[O-])o1)Nc1cccc2ccccc12	15	-4	-7	-2	80*	18
O=C(Nc1cc(Cl)cc(Cl)c1)Nc1cnccn1	100*	-24	1	-8	-1	100*
COc1cc(/C=C/c2ccc3cccc(O)c3n2)cc(OC)c1OC	0	-20	17	56*	0	2
Cc1ccc(C)c(Sc2ccc(NC(=O)CCl)cc2)c1	25	x	x	1	x	-30
Nc1c2c(nc3ccc(Br)cc13)N(c1ccccc1)CC2	21	-10	1	x	1	47
COc1ccc(OC)c(CC(=O)NC(c2ccccc2)c2ccccc2)c1	5	9	25	7	0	4
CCOc1ccc(N/C(SC)=C(/C#N)C(N)=O)cc1	5	x	10	-18	1	1
NC(N)=NCCCC(NC(=O)OCc1ccccc1)C(=O)O (stereo not drawn)	5	x	x	x	x	-1
CCn1c2ccccc2c2cc(Nc3cc(C)nc4ncnn34)ccc21	0	68*	30	35	8	-1
COc1cc(C=NO)cc(Br)c1OCc1cccc(Cl)c1	-2	x	x	x	x	76
O=C(Nc1ccccc1Cl)OCC#CCOC(=O)Nc1ccccc1Cl	x	x	55*	x	x	x
COc1ccc(C2CC(c3cccs3)=NN2C(=O)CCl)cc1OC (stereo not drawn)	x	-6	15	44	0	x
O=C(CCSCc1ccc(Cl)cc1)NCCC1=CCCCC1	2	-17	65*	0	8	5
CCCCCCC[n+]1ccc(-c2cc[n+](CCCCCCC)cc2)cc1	8	-42	12	1	0	0
COc1ccc(CNC(=O)Cn2ncn3c(cc4ccccc43)c2=O)cc1	5	-14	0	4	-1	16
CC(C)(C)C(=O)NC(=S)NNC(=O)c1ccc(-c2ccccc2)cc1	92*	13	7	27	-1	89
COC(=O)c1ccc(C2C=C(C(=O)O)OC(OCc3ccc(CO)cc3)C2)cc1 (stereo not drawn)	-1	x	x	x	x	-1
SMILES	RN4220 kill	PrP 5UTR inh	Y pestis TopoI	BJeLR lethal	PfHsp40 yeast	ugtP null kill
O=C(CSc1ccc(-c2ccccn2)nn1)N1CCCc2ccccc21	10	42	17	4	473*	3
CCN(CC)CCN1C(=O)/C(=C\c2ccc(Cl)c([N+](=O)[O-])c2)SC1=Nc1ccc(OC)cc1	-6	6	8	88*	-1	93*
Cn1nnnc1SCC1=C(C(=O)O)N2C(=O)C(NC(=O)C3CC3c3ccccc3)C2SC1 (stereo not drawn)	100*	-12	-1	0	-1	100*
CCC(C)C(=O)OCC1(c2ccc(C)cc2OC(=O)C(C)C)CO1 (stereo not drawn)	x	2	-6	53*	0	x
COC(=O)C1=C(c2ccccc2)CC2CCC1N2C(=O)N1CCOCC1 (stereo not drawn)	0	x	x	x	x	-14
COc1cc2c(c(OC)c1OC)-c1c(cc3c(c1OC)OCO3)C(OC(C)=O)C(C)C(C)C2 (stereo not drawn)	8	x	x	x	x	11
COc1cccc(C=NNc2snc(SC)c2C#N)c1O	96*	x	x	x	x	96*
O=C(O)c1cccc2c1-c1ccc(Cl)cc1C2	10	-2	1	x	44*	-6
COc1ccc2cc(C[C@@H]3CC[C@@H](CNC(N)=O)O3)ccc2c1	3	-28	-1	x	38*	8
N#CCCN1CCN(CCC#N)CC1	3	-3	-1	3	0	1
CCOC(=O)C1C2COc3cc(OC)ccc3C2N2C(=O)N(c3ccc(C)cc3)C(=O)[C@]12C (stereo partly drawn)	4	x	x	x	x	2
COc1ccccc1C(=O)NCCC(=O)N1CC=C(c2ccccc2)CC1	4	1	132*	4	1	4
CCOc1cccc(C=NNC(=S)Nc2cc(S(=O)(=O)N3CCOCC3)ccc2N2CCOCC2)c1O	6	x	x	x	x	-13
O=c1c2cc(Cl)ccc2nc(-c2ccc([N+](=O)[O-])cc2)n1O	8	-27	6	0	179*	-6
CC1CCC(C(C)C)C(OC(=O)COC(=O)c2ccc(=O)[nH]c2)C1 (stereo not drawn)	4	-5	29	2	2	7
O=C(CC(=O)c1ccccc1O)c1ccc(F)cc1	84	-28	-2	-3	0	90*
CCOc1ccc(NS(=O)(=O)c2cnc(Cl)c(Cl)c2)cc1	9	-19	4	-12	88*	-5
Cc1ccc(OCc2cc(C(=O)N3CCc4sccc4C3)no2)cc1C	0	-6	54*	-5	2	5
COc1cc(OC)c([C@H]2C=C(C)[C@H]3C[C@@H]2C3(C)C)c(OC)c1	-7	-21	6	-8	-2	94*
CC(C)(C)OC(=O)NCCCCC(NC(=O)c1[nH]cnc1C(=O)NC(Cc1ccccc1)C(=O)OC(C)(C)C)C(=O)OC(C)(C)C (stereo not drawn)	1	x	x	x	x	-14
Cc1ccccc1NC(=O)CSc1ccc(-c2ccccn2)nn1	2	-4	6	0	381*	12

Compound activity as filed in PubChem.
